Reference: article PMC5540273 (PLoS ONE, 2017)

Tests used:
TIE2 = test system: T1, TIE2
T1 construct: gene TEK
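Further: kd values determined as follow-up on hits from a single-replicate KINOMEscan panel screen.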

Cl.O=S(=O)(c1cccc(F)c1)c1ccc(Nc2ncnc3cc(Br)sc23)cc1Cl [GSK306886]
Kd (SRPK1): > 10000 nM

Cn1cc(-c2ccc3c(c2)CCN3C(=O)Cc2cccc(C(F)(F)F)c2)c2c(N)ncnc21 [GSK2606414]
Kd (SRPK3): > 10000 nM

Cc1ccc(C)c(NC(=O)NCCNc2ccnc(Nc3ccc(F)cc3)n2)c1 [GSK1379878]
Kd (STK16): > 10000 nM

c1ccc(-c2ccc3c(-c4ccnc(Nc5ccc6c(c5)OCCO6)n4)cnn3n2)cc1 [GW818941]
Kd (STK16): 620 nM

Cl.Cl.c1ccc(-c2cc3ccncc3cc2OC2CCNCC2)cc1 [GSK1122999]
Kd (STK33): > 10000 nM
Kd (STK36): > 10000 nM

CCc1nc(-c2cccc(N(C)S(=O)(=O)c3ccccc3)c2)c(-c2ccnc(Nc3ccc(N4CCN(C(C)=O)CC4)nc3)n2)s1 [GSK1645895]
Kd (STK36): 56 nM

Cn1ccc2ncnc(Nc3ccc(Oc4cccc(Cl)c4)c(Cl)c3)c21
Kd (TEC): > 10000 nM

Cc1ccc(O)cc1Nc1cc(C(F)(F)F)nc2ccc(-c3ccncc3)cc12 [GW630823]
Kd (TEC): > 10000 nM

CS(=O)(=O)CCNCc1nc(-c2ccc3ncnc(Nc4ccc(OCc5cccc(F)c5)c(Cl)c4)c3c2)cs1.Cl [GW583340]
Kd (TESK1): > 10000 nM

O=C(c1ccc(-c2cc(-c3c[nH]nc3-c3ccccn3)ccn2)cc1)N1CCCC1 [GW792479]
Kd (TGFBR1): 170 nM

FC(F)(F)c1ccc(-c2cc(-c3c[nH]nc3-c3ccccn3)ccn2)cc1 [GW599550]
Kd (TGFBR1): 220 nM

Clc1ccc(-c2cc(-c3c[nH]nc3-c3ccccn3)ccn2)cc1 [GW681251]
Kd (TGFBR2): 530 nM

CC(C)N1CCC(n2cnc(-c3ccc(F)cc3)c2-c2ccnc(N)n2)CC1 [SB-223132]
Kd (TIE2): > 10000 nM
